Among all 53,000 sequences or so, about 3,700 (7%) were called active.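 How the source made its calls: active means gene knockdowns whose robust z-score for IL-1 alpha signal is at least 2 or at most -2, so actives lie on both sides; inactive means the rest.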 The full list was thinned out, with actives kept by preference.
assay: Components of the Cytosolic LPS Sensing Pathway: Gene Identification via Genome-wide siRNA Screen; conditions: RAW264.7 macrophages, IL-1a HTRF, actives lie on both sides, screened at 100 nM (by protocol), cells primed 5 h with Pam3CSK4 first;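 further: robust z of the log signal after scaling to non-targeting control siRNA wells of the plate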
Method in brief: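 RAW264.7 mouse macrophages reverse-transfected with single siRNAs (100 nM final) for 48h, primed with Pam3CSK4 for 5 hours, then transfected with LipidA for 24 hour. Supernatant IL-1a read by HTRF; values normalized to negative-control median, log-transformed robust z-scores.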

z-score, active:
GGGAUGCAUCAAAAUACAATT against Pdk3 4.82, GGGAAGCUUUACUUUUUAATT against Mapk4 2.05, GAGUUCCAGUUUAUCCCUUTT against Klra1 -2.06, GGAAUGUUGGAAUCAAUUGTT against Gcm1 2.83, CGGAGUAAACAAUACAGUCTT against Gnmt 2.26, CGACUAAGGAUGAAAAGCATT against Apbb1ip -3.04, CCGCACAAGAGGUAGAUACTT against Ddx5 -2.56, GGCUGGGAAUUUUACAGUATT against Gpr3 3.98, CCUCUCUACAUCCACUACUTT against Pogz 3, GACCACUUCCUUCUAUGCCTT against Slc35c1 -2.07, GGGAAGAGAAUGAGAUAAATT against F7 3.22, GGCAGCAUUAAAACUUAAGTT against Chtop 2.71, GGAGAAGGAACUGUGUGAGTT against Nfkbil1 -2.26, GGAAGAAGUAGACCUGUCUTT against Aar2 -2.36, GGAACCUACUGCUACAUCATT against Sftpc 2.24, GGUCAUCCUCAAGAUGAAGTT against Zfp819 -2.82, GGAACAAGCAAGUCAAACATT against Olfr770 2.24, GGCAAGAAGUGUGAUGAACTT against Kansl3 -2.81, GGUGUCUGCUUCUUCAAAGTT against Slc25a26 -2.33, GGUGCCUUCUGUAAACGAGTT against Foxc2 2.81, CGGUCAUUAAUGAAGCCUGTT against Pamr1 2.65, GGGCGAUAUUAUGAGCAACTT against Atp1b2 3.78, GGAUCAGUACCUGUGAUGGTT against Adamdec1 -2.07

z-score, inactive:
GGUCUUUCUUCGAGGAGUCTT against Ccdc33 -1.03, GGAAAUGGCCUCCAUGAGATT against Krt14 0.734, CCCACGAGGGAUAUAUCUGTT against Cd3d -0.994, GCUACCCAUGAGCUUUCGATT against S100a3 0.495, GGAUCGAACUGCCAUUGCUTT against A930104D05Rik -0.201, GGCUUUUCUGGCUAUCCACTT against Anxa7 -0.774, CCUAAUCCUGAUAAUUCCATT against Niban2 -1.54, GGAGUUCGCACAGAAAUUCTT against Dhdh -0.619, GGGUAAAAGGCUUUUUUGUTT against St8sia6 -0.699, GGCAGACAGUCUAACAGAUTT against Krt6a 0.283, GCCAGUAAGGAAUUCAACUTT against C3 -1.29, GGACAAUUGGGCCAAACUGTT against Mpv17 0.103, GCUGGUAGCAUUCUUAUCCTT against Xylt2 0.529, GGCAAAGAUAAUAAAGCUATT against Xpo1 -0.967, GGGAGAACAGCGACAAACATT against Cbfb 1.82, GGUCCUGGAAUCUCAAAAUTT against Entpd1 -0.506, GGAAAACAACAUGAUCGUGTT against Nadk -0.137, GGCAUACCGAAAGUUAGCCTT against Dnaja2 -0.724, GCGACACCACUGAUGACGATT against Gga2 -0.473, CGUGGGCUCUGUUGACAUUTT against Olfr492 0.869, GGAUAUCGUCUGCUACCUGTT against Dgkb 0.945, GGAAACAGAUUUAAAGUGATT against Efcc1 1.03, CCCACCAGAUUUCUACACCTT against Vsig2 -2, GGCUCAGUAAGGACUCUGATT against Tac2 1.24, GCUCUUAAAACCCACCUGATT against Gzf1 -1.97, GGAAAAAUAGGUCGAAUGATT against Arntl 0.229, GGUUCAUGAUGGAUGACAUTT against Bmerb1 -1.96, GGACUUCAGUGAGGAUCAATT against Scg5 0.866, GGCACAGAUUGUGGUGAAGTT against Ccdc43 -0.518, GGAAGAAUCCUCCAUGGAGTT against Mrpl24 1.35, GGACCAGGGCAAAAUAUGATT against Pate6 0.727, GGUUGAUUCUUAAAUUGUGTT against Slc6a5 0.331, CGGUUCUUUUACCAAGAUCTT against Jak3 -0.781, CGACGACUAGACCUCAUCUTT against Dtx4 -0.624, GGUUCGACUUUCUUUGCCATT against Ola1 -0.614, GCCUCUGAGUUGCAUGAGUTT against Ppp2r5b -0.736, GGGACUUAAGGUUAGACACTT against E330018D03Rik 0.163, CGGUGGAAAUACCAGGAUGTT against Tshb 0.406, GGUGAUACGUAUUUUUUAGTT against Pan3 -1.09, GCAGUGGGAAUCGAUAAAGTT against Fgfr2 -0.876, GCAACCUGCAGGCAGUAACTT against Nolc1 0.207, GGAUGUACAAUAAUUGGGATT against Pramel39 1.45, GGCAAUAAUAAAUAGCACCTT against Homer1 0.8, GAUCAUCACAGAGGUCCAGTT against Fabp6 0.308, GCACGAAUCCUUGGAGAAATT against Batf2 -0.254, GUACACCAGUGGAAGCACATT against Sprr2b -1.91, GCUACAGCAGACAUAGAAATT against Sparcl1 0.0109, GCUCCAGGCAUUGAGAAUGTT against Hcfc1r1 1.98, GGUCAAUUCUUUGUGAUGATT against Usf1 -0.609, GGAAGAAGCACAAUUUGAATT against Selenof -0.946, GGAUUUCAAAAACCACGUGTT against Snx1 1.14, GGGAUUACCAAAAAGGCAUTT against Senp7 0.128, CGAUGGCUUGGUUCCAUUUTT against Tcaf3 -0.0976, GCACCAAAUUCACUAGAGUTT against Cd24a 0.83, CCUAAGAUGAUCGUAGGCUTT against Olfr1221 -0.643, GGAAAUGCUCCUCUAGGAUTT against Ppcs 0.039, GAGUGUCUUGAACACAGCCTT against Olfr635 -0.0711, GGAACAAGGAAGUUACAGGTT against Olfr30 -1.06, GGUUUUGGGUCUAUGCUUCTT against Sde2 0.311, GGCUUGGUGGGACAGAUAUTT against Ccdc51 -1.82, GGCAAGACUAUGAAUAUAATT against Ufsp2 -0.486, GCCACAGAAAGUGAUUGAGTT against Rbp7 -0.418, CGGAUAUGAAUUUUUUGCUTT against Ppp1cb 0.116, GGCUUAAGUAUUUUUCUGATT against Aktip -0.269, GCUGGAGUUUCAGUCAAGGTT against Ctso -0.355, CGCACUGGAUAAUAUCAGCTT against Dok5 0.0135, CCUCUACGAUGACUGGAUGTT against Sh3bp1 0.227, GGUCACUCAAAGAAUUAUGTT against Srr -1.05, GCACUACACCUCCAGUUCGTT against Gne 0.164, GGUGGUAACCAAUCAUUACTT against Cd200r1 -0.296, GGGUUAUCUAUGCAAAUCCTT against Odc1 0.569, GGAGGACGUAUCAUUACAUTT against Twf1 1.95, GGAAUGGUUUGGUGAGUUUTT against Pramel1 0.859, GGGCAGUAAGACCUUCAUGTT against Dhcr24 0.685, GCGAAAGCAGCUGUCGGAATT against Nkx3-1 0.324, GGAUGCUGAAGUAAUAGUGTT against Tbc1d15 0.0714, GGCAUGAUGAUAUUUGAAATT against Glrp1 -0.142, GGUGAAGAGCUUCUUGAUCTT against Zfyve27 -0.362, GGAGCCAGUGACAAUAAAUTT against Mtag2 -1.1, GGAAGAGGAGAGGAAGAAGTT against Dync1i1 1.91, GCGGUUAGCACAAUGUGAATT against Ppp2cb -0.577, GGAAACUACAAAUUUGGCATT against Krtap6-2 0.195, CCUGAUAUUCCAUCCUGAATT against Acad10 -0.626, GAAGGAAGAAUAUUGGCCCTT against Il17rd -1.88
